Results on seven compounds are retold here after PubChem BioAssay (Tox21).

Unmarked numbers belong to inactive results. Results filed as inconclusive are left out. Activity calls are given as the source filed them. Unless noted, calls come from the whole dose curve; as a rule, active = well fitted curve in the direction sought with a large enough effect in the repeat runs; inconclusive = weak or mixed curves; inactive = no such curve, though single readings can be large; an effect the other way counts as inactive or inconclusive.

Assay [1] is described as follows: qHTS assay to identify small molecule antagonists of the estrogen receptor beta (ER-beta) signaling pathway - cell viability counter screen (AID 1259382).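 Note: HEK293T cells carrying ER-beta-UAS-bla reporter stimulated with estradiol; series mostly up to about 92 µM; nearly all actives have a fitted effect of over 55% in size.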 The essentials:
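HEK293T ER-beta-UAS-bla, 2% charcoal-stripped FBS; compounds + 1nM E2 16 hr 37C; CellTiter-Glo luminescence, 30 min RT.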
On the technique in general: qHTS replaces the single test concentration by a dilution series.

Assay [2] deals with Estrogen receptor (Homo sapiens) (UniProt P03372). Nature of the assay: qHTS assay to identify small molecule agonists of the estrogen receptor alpha (ER-alpha) signaling pathway in the presence of an antagonist (AID 1259383; calls by dose curve; note: top concentration of the series differs between compounds; nearly all actives have a fitted effect of over 15% in size). In outline: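 ER-alpha agonism measured under antagonist challenge: 10.0nM ICI-182,780 (final) plus compound, 15 concentrations, 22hr, VM7Luc4E2 ERE-luciferase cells. Read by luminescence.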

Assay [3] is described as follows: qHTS assay to identify small molecule agonists or antagonists of the thyroid stimulating hormone receptor (TSHR) signaling pathway - wild type cell line counter screen (AID 1259384; calls by dose curve). The essentials:
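Wild-type Hek293 cells, 800/well, 18 h at 37C, then compound with Ro20-1724 for 30 min RT. cAMP by HTRF (cAMP-d2/anti-cAMP cryptate), 1 h RT, fluorescence read. 15 concentrations, triplicates.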

Assay [4] concerns the target Thyrotropin receptor (Homo sapiens) (UniProt P16473). As to the kind of experiment: qHTS assay to identify small molecule antagonists of the thyroid stimulating hormone receptor (TSHR) signaling pathway (AID 1259385; calls by dose curve; note: nearly all actives have a fitted effect of over 20% in size). In outline:
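TSHR-HEK293 cells (800/well) plated 18 h, then compounds with Ro20-1724 and TSH at 1.5 ng/mL final, 30 min at room temperature. cAMP quantified by HTRF (cAMP-d2/anti-cAMP-cryptate, 1 h); 15 concentrations in triplicate.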

The nature of assay [5]: qHTS assay to identify small molecule agonists of the estrogen receptor alpha (ER-alpha) signaling pathway in the presence of an antagonist - cell viability counter screen (AID 1259386).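 Note: series mostly up to about 92 µM; cells exposed to compounds for 22 h at 37 °C before the viability read; nearly all actives have a fitted effect of over 30% in size.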 In outline: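 Steps: 5-day stripped-FBS culture; seed and incubate 24hr; add ICI-182,780 (10.0nM final); pin 15-point compound titration; incubate 22hr at 37C; add CellTiter-Fluor at 21hr; read fluorescence.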

Assay [6] addresses Progesterone receptor (Homo sapiens) (UniProt P06401). Nature of the assay: qHTS assay to identify small molecule agonists of the progesterone receptor (PR) signaling pathway (AID 1346784; calls by dose curve; note: nearly all actives have a fitted effect of over 30% in size; note: potency is the fitted concentration of half-maximal effect). The essentials:
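Seed PR-UAS-bla HEK 293T cells (2% charcoal-stripped FBS), incubate 6 hr at 37C; add compounds in DMSO, 16 hr at 37C; add LiveBLAzer B/G substrate, 2 hr RT; read fluorescence intensity.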

For assay [7] the target is unchanged. Nature of the assay: qHTS assay to identify small molecule antagonists of the progesterone receptor (PR) signaling pathway (AID 1346795; active = well fitted inhibition curve with a large enough effect in the signal ratio in the repeat runs, not every such curve was filed as active; the % refers to the signal ratio). In outline: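 Screening used a GripTite HEK293T line with PR-responsive UAS-beta-lactamase. Cells were challenged with compound in the presence of 1 nM R5020 final for 16 hr at 37C; B/G FRET substrate, 2 hr room temperature, fluorescence.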

Assay [8] in a line: qHTS assay to identify small molecule antagonists of the progesterone receptor (PR) signaling pathway - cell viability counter screen (AID 1346798). Note: series mostly up to about 92 µM; nearly all actives have a fitted effect of over 50% in size. The essentials:
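Measures cytotoxicity in parallel with the PR antagonist reporter read: HEK293T PR-UAS-bla cells get compound and R5020 for 16 hr, and remaining viable cells are quantified by CellTiter-Glo luminescence.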

The nature of assay [9]: qHTS assay to identify small molecule agonists of the progesterone receptor (PR) signaling pathway - cell viability counter screen (AID 1346799; calls by dose curve; note: nearly all actives have a fitted effect of over 45% in size). In outline:
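Using the same plates as the PR reporter screen, HEK293T PR-UAS-bla cells received compounds for 16 hr at 37C and were then lysed with CellTiter-Glo; luminescence was read 30 min later at room temperature.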

Assay [10] can be described thus: qHTS assay to identify small molecule antagonists of the TGF-beta/Smad signaling pathway - cell viability counter screen (AID 1346824). Note: nearly all actives have a fitted effect of over 50% in size. In outline: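 SBE-bla HEK 293T cells, incubated overnight, then compound plus 0.25 ng/mL TGF-beta1 (stock added) for 5 hr at 37 C. Viability was read in the same wells by CellTiter-Glo luminescence after 30 min at room temperature.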

Assay [11] is described as follows: qHTS assay to identify small molecule agonists of the TGF-beta/Smad signaling pathway - cell viability counter screen (AID 1346829). Note: top concentration of the series differs between compounds; nearly all actives have a fitted effect of over 45% in size. In outline: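 SBE-bla HEK 293T cells plated overnight, compound exposure 5 hr at 37 C. Viability read in the same wells by CellTiter-Glo luminescence after 30 min at room temperature, following the beta-lactamase read.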
A short description of assay [12]: qHTS assay to identify small molecule agonists of the TGF-beta/Smad signaling pathway (AID 1346859; active = well fitted activation curve with a large enough effect in the signal ratio in the repeat runs, not every such curve was filed as active; the % refers to the signal ratio; note: series mostly up to about 77 µM). The essentials:
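Beta-lactamase reporter activity downstream of Smad binding elements was measured in stably transfected HEK 293T cells; compounds were incubated for 5 hr, substrate for 2 hr at room temperature.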

Assay [13] addresses Thyrotropin-releasing hormone receptor (Homo sapiens) (UniProt P34981). As to the kind of experiment: qHTS assay to identify small molecule antagonists of the thyrotropin-releasing hormone receptor (TRHR) signaling pathway (AID 1346877; active = well fitted inhibition curve with a large enough effect in the repeat runs, not every such curve was filed as active; note: series mostly up to about 51 µM). The essentials:
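Human TRHR in HEK293 cells; inhibition of the intracellular calcium rise triggered by 1 nM TRH was followed by fluorescence over 3 min. Compounds were run at 15 concentrations, three replicates each.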

The target is the same in assay [14]. As to the kind of experiment: qHTS assay to identify small molecule agonists of the thyrotropin-releasing hormone receptor (TRHR) signaling pathway (AID 1346891; calls by dose curve;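 note: HEK293 cells expressing TRHR with calcium dye readout; series mostly up to about 58 µM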). The essentials:
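Overnight-plated (18 h, 37 °C, 5% CO2) TRHR-Hek293 cells; 2 h calcium dye at 37 °C; compound in DMSO; 3-min kinetic fluorescence read.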

Assay [15] is described as follows: Human pregnane X receptor (PXR) small molecule agonists, qHTS cell viability counter screen (AID 1346977). Note: nearly all actives have a fitted effect of over 50% in size. In outline:
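After a 5hr pre-incubation, PXR-Luc HepG2 cells received compounds plus positive control in DMSO and were kept 24hr at 37C. Cell viability was quantified by fluorescence from CellTiter-Fluor added for the final hour.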

Assay [16] is described as follows: Caspase-3/7 induction in HepG2 cells by small molecules, qHTS assay (AID 1346978). Note: nearly all actives have a fitted effect of over 15% in size. In outline: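 Wild-type HepG2 cells, 2,000/well, settled 5 hr at 37 C and 5% CO2, then compound-treated for 17 hr; caspase-3/7 activity read by luminescent Caspase-Glo 3/7 after 30 min at room temperature.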
Assay [17] can be described thus: Caspase-3/7 induction in CHO-K1 cells by small molecules, qHTS cell viability counter screen (AID 1346979). Note: nearly all actives have a fitted effect of over 35% in size. The essentials: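 Multiplexed with Caspase-Glo 3/7 in CHO-K1 cells, this counter screen added CellTiter-Fluor after 16hr of compound exposure and recorded fluorescence 1hr later.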
The nature of assay [18]: Caspase-3/7 induction in CHO-K1 cells by small molecules, qHTS assay (AID 1346980). Note: nearly all actives have a fitted effect of over 15% in size. The essentials:
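Wild-type CHO-K1 cells exposed to compounds for 17hr at 37 C, 5% CO2. Caspase-3/7 activity then measured by Caspase-Glo 3/7 luminescence after 30min at room temperature.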

Assay [19] is described as follows: Caspase-3/7 induction in HepG2 cells by small molecules, qHTS cell viability counter screen (AID 1346981). Note: series mostly up to about 92 µM; nearly all actives have a fitted effect of over 30% in size. In outline: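 The parent HepG2 line is plated at 2,000 cells per well and rested 5 hr before compound pinning from DMSO stocks. Following a 16-hr treatment at 37 C, a fluorogenic live-cell substrate (CellTiter-Fluor) reports viability after 1 hr.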
For assay [20], the target named is Nuclear receptor subfamily 1 group I member 2 (Homo sapiens) (UniProt O75469). As to the kind of experiment: Human pregnane X receptor (PXR) small molecule agonists, qHTS assay (AID 1346982). Note: nearly all actives have a fitted effect of over 35% in size. The essentials: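 After plating in 5% charcoal-stripped FBS and a 5 hr rest, PXR-Luc HepG2 cells received compounds in DMSO. Following 24 hr at 37 C, ONE-Glo was added and light output read.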
% is set by controls: 0 for no effect and ±100 for the full control effect.

Chain of Thyrotropin receptor (Homo sapiens) (P16473 whole entry, looked up): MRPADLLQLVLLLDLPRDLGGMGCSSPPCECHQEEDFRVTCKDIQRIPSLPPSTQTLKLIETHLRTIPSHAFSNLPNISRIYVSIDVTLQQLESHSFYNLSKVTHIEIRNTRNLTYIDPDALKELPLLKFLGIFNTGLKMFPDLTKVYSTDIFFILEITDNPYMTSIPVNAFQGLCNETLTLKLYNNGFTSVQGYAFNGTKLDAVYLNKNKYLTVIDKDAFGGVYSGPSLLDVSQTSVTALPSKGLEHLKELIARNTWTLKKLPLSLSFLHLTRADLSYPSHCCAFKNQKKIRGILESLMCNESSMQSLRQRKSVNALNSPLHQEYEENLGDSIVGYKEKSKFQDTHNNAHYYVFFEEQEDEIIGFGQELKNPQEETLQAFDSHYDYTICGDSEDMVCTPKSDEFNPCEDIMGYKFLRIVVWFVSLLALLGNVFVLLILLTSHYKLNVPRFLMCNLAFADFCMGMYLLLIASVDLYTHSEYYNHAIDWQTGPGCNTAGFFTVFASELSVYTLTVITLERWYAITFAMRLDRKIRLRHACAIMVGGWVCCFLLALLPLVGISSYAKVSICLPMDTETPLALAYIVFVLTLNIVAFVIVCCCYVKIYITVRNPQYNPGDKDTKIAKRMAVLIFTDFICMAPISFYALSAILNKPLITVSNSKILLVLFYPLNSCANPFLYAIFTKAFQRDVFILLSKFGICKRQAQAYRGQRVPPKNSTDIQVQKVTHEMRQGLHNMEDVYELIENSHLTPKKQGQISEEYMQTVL
Chain of Nuclear receptor subfamily 1 group I member 2 (Homo sapiens) (O75469 whole entry, looked up): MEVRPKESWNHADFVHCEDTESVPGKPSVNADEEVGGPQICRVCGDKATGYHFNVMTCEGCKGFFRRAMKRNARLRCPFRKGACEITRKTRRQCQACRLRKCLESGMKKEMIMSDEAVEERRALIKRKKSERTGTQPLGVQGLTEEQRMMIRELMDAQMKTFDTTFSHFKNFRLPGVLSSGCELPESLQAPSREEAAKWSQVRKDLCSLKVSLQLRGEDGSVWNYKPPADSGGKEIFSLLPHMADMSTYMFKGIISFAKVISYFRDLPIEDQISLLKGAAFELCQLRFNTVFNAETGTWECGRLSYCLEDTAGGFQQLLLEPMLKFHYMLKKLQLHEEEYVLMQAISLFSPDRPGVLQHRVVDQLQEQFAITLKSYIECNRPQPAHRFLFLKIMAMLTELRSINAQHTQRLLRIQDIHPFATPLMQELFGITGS
Chain of Thyrotropin-releasing hormone receptor (Homo sapiens) (P34981 whole entry, looked up): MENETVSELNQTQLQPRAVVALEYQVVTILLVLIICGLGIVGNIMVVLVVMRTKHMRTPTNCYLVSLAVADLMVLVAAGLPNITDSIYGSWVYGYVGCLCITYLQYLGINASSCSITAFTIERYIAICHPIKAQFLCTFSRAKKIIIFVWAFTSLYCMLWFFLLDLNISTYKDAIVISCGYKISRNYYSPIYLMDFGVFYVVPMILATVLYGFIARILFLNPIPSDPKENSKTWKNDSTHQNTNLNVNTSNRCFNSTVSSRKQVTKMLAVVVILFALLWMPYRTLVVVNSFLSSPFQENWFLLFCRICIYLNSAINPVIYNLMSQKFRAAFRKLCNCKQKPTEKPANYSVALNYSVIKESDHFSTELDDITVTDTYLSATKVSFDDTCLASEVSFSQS
Chain of Progesterone receptor (Homo sapiens) (P06401 whole entry, looked up): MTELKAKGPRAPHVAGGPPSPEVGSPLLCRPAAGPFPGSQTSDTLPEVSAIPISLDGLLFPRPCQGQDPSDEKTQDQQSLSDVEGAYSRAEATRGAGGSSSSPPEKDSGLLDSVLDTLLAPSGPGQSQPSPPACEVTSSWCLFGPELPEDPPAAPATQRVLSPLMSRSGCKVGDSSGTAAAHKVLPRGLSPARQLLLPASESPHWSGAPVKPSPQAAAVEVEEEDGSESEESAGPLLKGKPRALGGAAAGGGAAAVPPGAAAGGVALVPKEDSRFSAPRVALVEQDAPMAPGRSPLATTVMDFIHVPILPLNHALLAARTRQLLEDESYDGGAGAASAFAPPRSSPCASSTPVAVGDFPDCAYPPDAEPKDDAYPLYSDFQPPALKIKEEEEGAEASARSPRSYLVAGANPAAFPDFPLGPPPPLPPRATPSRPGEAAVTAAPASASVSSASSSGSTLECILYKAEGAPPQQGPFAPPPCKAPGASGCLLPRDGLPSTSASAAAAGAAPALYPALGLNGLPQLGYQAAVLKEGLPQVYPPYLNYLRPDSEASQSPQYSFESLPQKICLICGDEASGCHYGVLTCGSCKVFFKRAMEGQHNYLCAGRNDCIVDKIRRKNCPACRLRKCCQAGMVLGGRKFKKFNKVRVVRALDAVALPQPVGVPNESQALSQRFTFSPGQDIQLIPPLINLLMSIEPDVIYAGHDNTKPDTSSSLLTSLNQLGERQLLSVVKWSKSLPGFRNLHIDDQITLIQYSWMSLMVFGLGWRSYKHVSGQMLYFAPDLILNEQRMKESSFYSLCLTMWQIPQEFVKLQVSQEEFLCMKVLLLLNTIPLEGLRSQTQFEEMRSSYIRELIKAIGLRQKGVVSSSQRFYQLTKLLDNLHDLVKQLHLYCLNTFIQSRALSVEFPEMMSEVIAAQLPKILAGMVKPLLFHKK
Chain of Estrogen receptor (Homo sapiens) (P03372 whole entry, looked up): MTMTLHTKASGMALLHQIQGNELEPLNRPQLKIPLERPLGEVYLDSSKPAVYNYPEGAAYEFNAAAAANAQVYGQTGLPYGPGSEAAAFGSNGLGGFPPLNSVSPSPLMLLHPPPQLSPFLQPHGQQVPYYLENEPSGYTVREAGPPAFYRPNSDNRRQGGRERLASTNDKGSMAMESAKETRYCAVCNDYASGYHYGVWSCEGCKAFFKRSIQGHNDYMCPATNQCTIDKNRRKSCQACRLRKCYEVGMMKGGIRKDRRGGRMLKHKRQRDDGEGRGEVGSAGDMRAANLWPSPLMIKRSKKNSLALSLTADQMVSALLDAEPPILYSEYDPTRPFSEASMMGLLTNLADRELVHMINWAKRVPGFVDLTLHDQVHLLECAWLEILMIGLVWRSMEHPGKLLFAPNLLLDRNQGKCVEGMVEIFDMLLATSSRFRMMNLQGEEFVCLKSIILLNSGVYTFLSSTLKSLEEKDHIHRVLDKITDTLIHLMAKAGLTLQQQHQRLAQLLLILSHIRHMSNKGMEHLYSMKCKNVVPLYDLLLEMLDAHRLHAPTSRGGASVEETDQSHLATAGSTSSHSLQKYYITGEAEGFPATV

On to `O=S(=O)(O)CCO`, for which the result in assay [1], in assay [2], in assay [3], in assay [4], in assay [10] and in assay [11] was inactive. Moreover, the result in [12], in assay [13], in assay [14], in assay [16] and in [18] was inactive. The Potency result in [5], in assay [7], in assay [8], in [9], in assay [15] and in [17] was “inactive” in each case. Moreover, the Potency result in assay [19] was “inactive”. Moreover, the Potency in [6] was 49.2 µM (active).

For `CCN(CC)C(=O)C1CN2CCc3cc(OC)c(OC)cc3C2CC1OC(C)=O` (stereo unspecified), the compound was called inactive in assay [1], in assay [2], in [3], in assay [4], in assay [10] and in assay [11]. Also, the call in assay [12], in assay [13], in assay [14], in assay [16] and in [18] was inactive. Besides, the Potency entry in assay [5], in assay [6], in [8], in assay [9], in [15] and in assay [17] was “inactive” throughout. The Potency result in assay [19] and in assay [20] was “inactive” throughout.

With `Nc1cc(Cl)cc(S(=O)(=O)O)c1O`, the compound was classed as inactive in assay [1], in assay [2], in assay [3], in assay [4], in [10] and in assay [11]. Besides, the compound was classed as inactive in assay [12], in [13], in [14], in assay [16] and in [18]. Also, the Potency entry in assay [5], in assay [6], in [7], in assay [8], in assay [9] and in assay [15] was “inactive” throughout. The Potency entry in [17], in assay [19] and in assay [20] was “inactive” in each case.

Regarding `NC(=O)C1(N2CCCCC2)CCN(CCCC(=O)c2ccc(F)cc2)CC1`, the result in assay [1], in [2], in assay [3], in assay [4], in assay [10] and in assay [11] was inactive. The compound was classed as inactive in assay [12] and in assay [16]. The Potency result in assay [5], in assay [6], in assay [7], in [8], in assay [9] and in assay [15] was “inactive” each time. For the same compound, the Potency result in assay [17] and in assay [19] was “inactive” throughout.

Consider `CC(C)(c1ccc(Oc2ccc3c(c2)C(=O)OC3=O)cc1)c1ccc(Oc2ccc3c(c2)C(=O)OC3=O)cc1`, for which the call in assay [1], in [2], in [3], in [4], in assay [10] and in [11] was inactive. Moreover, the compound was called inactive in assay [12], in assay [16] and in assay [18]. Moreover, the Potency entry in [5], in [6], in assay [7], in [8], in [9] and in [15] was “inactive” throughout. Also, the Potency entry in assay [19] was “inactive”.

As for `CNC(=O)NC`, the compound was classed as inactive in [1], in assay [2], in [3], in [4], in [11] and in [12]. Moreover, the result in assay [16] and in assay [18] was inactive. Further, the Potency entry in [5], in assay [6], in assay [7], in [8], in assay [9] and in assay [17] was “inactive” throughout. Also, the Potency entry in assay [19] and in assay [20] was “inactive” in each case.

As for `O=c1[nH]c(=O)c2[nH]c(=O)[nH]c2[nH]1`, the activity change, negative = cytotoxicity was 3.94% [at 8.39 µM] in [1]; 1.17% [at 8.39 µM] in assay [5]; -11.7% [at 8.39 µM] in [8]; -1.97% [at 8.39 µM] in [9]; -0.0048% [at 6.97 µM] in assay [11]; -1.5% [at 8.39 µM] in assay [15]. The activity change, negative = cytotoxicity in assay [17] is 4.37% [at 8.39 µM]; in assay [19], 2.67% [at 8.39 µM]. Moreover, the activation in [2] was 0.0928% [at 8.39 µM]; in assay [6], -0.558% [at 8.39 µM]; in [12], -2.44% [at 6.97 µM]; in [14], 0.501% [at 5.23 µM]; in assay [20], -5.05% [at 8.39 µM]. Also, the cAMP activity change in assay [3] is -3.72% [at 8.39 µM]. Further, the activity change, negative = inhibition in assay [4] is 0.717% [at 8.39 µM]; in assay [7], 0.247% [at 8.39 µM]. For the same compound, the viability change, negative = cytotoxic in assay [10] was 2.42% [at 6.97 µM]. Further, in assay [13], the activity, negative = inhibition was 0.0155% [at 4.65 µM]. Besides, the caspase activation in assay [16] was -0.796% [at 8.39 µM]. In assay [18], the caspase-3/7 activation is -0.0479% [at 8.39 µM].
